The sample as a whole holds a higher share of hits than the screen did.
DT40 TDP1 CPT = growth inhibition of DT40 Tdp1-/-;hTDP1 cells with camptothecin (screen for TDP1 inhibitors); chicken DT40 Tdp1-/-;hTDP1 cells + 20 nM CPT, ATP luminescence, 48 h; Potency, µM (titrated, usually from 46.2 µM), for inactives: at the highest dose activity change, negative = growth inhibition, actives largely listed as inhibitors; 420,000 compounds, 12% hits; also: potency is read from the fitted curve at half-maximal effect; nearly all actives have a fitted effect of over 55% in size
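Chicken DT40 Tdp1-/- cells complemented with human TDP1, 400 cells/well, exposed to compounds plus 20 nM camptothecin for at least 48 h at 37 C; viability read as ATP content by CellTiter-Glo luminescence.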
IL1B secr inh = blocks inflammasome-driven IL-1 beta release; THP-1 LPS/ATP IL-1B secretion, AlphaLISA, 16 h; hits give low values; activity change, % at 57.5 µM; 360,000 compounds, 4.7% hits; AID 743279; in the data active = activity change below about -50%; inconclusive = mostly about -30% to -49%
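THP-1 cells pretreated 1 hr with compounds (up to 57.5 uM final), then stimulated with LPS (250 ng/mL final) plus ATP (1.25 mM final); secreted IL-1B measured by AlphaLISA after 16 hr, decreased signal indicating inhibition.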
DT40 TDP1 no CPT = qHTS for Inhibitors of human tyrosyl-DNA phosphodiesterase 1 (TDP1): qHTS in cells in absence of CPT | DT40 Tdp1-/- hTDP1 cells, no CPT, ATP luminescence, 48 h | Potency, µM (highest dose often 46.2 µM), inactives show top-dose activity change, negative = growth inhibition, most hits filed as inhibitors | 420,000 compounds, 15% hits | AID 686978, 2013; also: potency is read from the fitted curve at half-maximal effect; nearly all actives have a fitted effect of over 55% in size
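Chicken DT40 Tdp1-/- cells complemented with human TDP1, screened without camptothecin (DMSO vehicle only), 400 cells/well. Compounds pin-transferred, cells incubated at 37 °C for at least 48 hr. Growth read as ATP-dependent luminescence (CellTiter-Glo, 30 min at RT).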
ALOX12 inh = blocks human arachidonate 12S-lipoxygenase; purified 12hLO, xylenol orange hydroperoxide absorbance; Potency, µM (highest dose often 108 µM), for the others: at the top dose activity change, negative = inhibition, hits mostly inhibitors; 580,000 compounds, 1.1% hits; AID 1671190; also: potency is read from the fitted curve at half-maximal effect
Target sequence (P18054 whole entry, looked up): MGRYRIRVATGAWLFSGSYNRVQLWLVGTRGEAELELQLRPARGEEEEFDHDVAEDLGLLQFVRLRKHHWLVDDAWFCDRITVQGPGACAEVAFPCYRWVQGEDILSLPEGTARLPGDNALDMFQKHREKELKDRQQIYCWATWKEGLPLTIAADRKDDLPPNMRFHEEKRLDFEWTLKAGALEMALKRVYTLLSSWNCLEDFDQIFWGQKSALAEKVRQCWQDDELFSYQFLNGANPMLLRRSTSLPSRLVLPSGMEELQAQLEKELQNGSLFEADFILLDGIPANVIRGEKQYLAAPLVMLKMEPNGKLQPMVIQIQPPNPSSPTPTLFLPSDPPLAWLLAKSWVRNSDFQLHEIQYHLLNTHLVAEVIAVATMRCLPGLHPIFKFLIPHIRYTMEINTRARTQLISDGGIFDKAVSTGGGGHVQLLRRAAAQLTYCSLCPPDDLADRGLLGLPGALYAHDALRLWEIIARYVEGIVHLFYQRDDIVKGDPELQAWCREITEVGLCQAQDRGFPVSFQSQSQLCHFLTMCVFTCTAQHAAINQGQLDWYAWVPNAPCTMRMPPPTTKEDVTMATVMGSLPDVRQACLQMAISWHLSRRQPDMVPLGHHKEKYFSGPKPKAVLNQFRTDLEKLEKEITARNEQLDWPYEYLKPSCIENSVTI
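Purified human 12hLO (150 nM final) in 25 mM Hepes, 0.01% Triton X-100, pH 7.0 was preincubated 15 min at room temperature with compound. Then 40 uM arachidonic acid was added, 30 min. Hydroperoxide was read by Fe-XO absorbance ratio 573/405 nm.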
HT1080 IDH1KD tx = toxicity to HT-1080 IDH1 knockdown cells (counter line). Potency, µM (doses to about 46.1 µM), inactives show at the highest dose activity, negative = toxicity, actives largely listed as cytotoxic. HT-1080 IDH1 knockdown viability, ATP luminescence, 48 h. 360,000 compounds, 2% hits;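 also: potency is read from the fitted curve at half-maximal effect; 0% = DMSO wells and -100% = cell-free medium wells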
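Using the IDH1-knockdown HT-1080 line run in the same batch and compound series as the NT line, viability after 48 h at 37 °C was determined by CellTiter-Glo luminescence and expressed as % activity.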
HT1080-NT tox = kills 2HG-producing HT-1080-NT fibrosarcoma cells; HT-1080-NT fibrosarcoma viability, CellTiter-Glo ATP luminescence, 48 h; Potency, µM (series often up to 46.1 µM), for inactives: at the highest dose activity, negative = less viability, usual class: cytotoxic; 360,000 compounds, 1.6% hits; AID 686970;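 also: NT is the 2HG producing partner of a matched IDH1 knockdown line; potency is read from the fitted curve at half-maximal effect; 0% = DMSO-treated cells and -100% = media-only wells without cells; nearly all actives have a fitted effect of over 55% in size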
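Fibrosarcoma NT cells, 750 per well in 5% FBS RPMI, were exposed to compound for 48 hours. Viability: CellTiter-Glo luminescence.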
* hit, by the source's call; ? = inconclusive; · = not tested or not shown; [ ] = another dose, or the depositor's remark. Unless noted, calls follow the shape of the dose curve; as a rule, active = well fitted curve in the direction sought with a large enough effect; inconclusive = small, poorly fitted or top-dose-only effect, or another doubt; inactive = no such curve, though single readings can be large; an effect the other way counts as inactive or inconclusive. Unless noted, % is scaled to controls: 0 for no effect and ±100 for the full control effect.

SMILES	DT40 TDP1 CPT	IL1B secr inh	DT40 TDP1 no CPT	ALOX12 inh	HT1080 IDH1KD tx	HT1080-NT tox
COc1ccc(OC)c(C2=NOC(C(=O)NCCN3CCOCC3)C2)c1 (stereo not drawn)	3%	0	-4%	-5%	-1%	0%[9.24 µM]
COc1cc2c(cc1Cn1cc(-c3nccn3C)nn1)CCC2	·	·	·	24%	·	·
OC1c2cc(Br)ccc2N=C2CCCCCN21 (stereo not drawn)	?	28	16µM*	2%	1%	0%
COc1ccc(/C=C/C(=O)Sc2ccc(C)cc2)cc1	·	·	·	2%	·	·
CCCCCCNC(=O)O[C@H]1Cn2c(=O)ccc(=O)n2[C@@H]2CN(S(=O)(=O)c3ccc(C)cc3)C[C@]12O	4.6µM*	-106*	3.7µM*	?	23µM*	16µM*
COc1cccc2cc(C(=O)NCCOc3cccc(C)c3)c(=O)oc12	·	·	·	-6%	·	·
CCN(CC)C(=O)c1cccc(-c2ccc(OCCn3ccnc3)cc2)c1	·	·	·	56%	·	·
CCOC(=O)C(CCCCCC(NC(C)=O)(C(=O)OCC)C(=O)OCC)(NC(C)=O)C(=O)OCC	·	·	·	-51%	·	·
O=C(NC(=O)c1ccccc1O)c1ccc(C(F)(F)F)cc1	12µM*	-69*	7.3µM*	66%	15µM*	13µM*
CC(c1ccccc1F)n1cc(C(=O)NCCc2ccco2)nn1 (stereo not drawn)	?	?	18µM*	-6%	-9%	-22%
COc1ccc(N2C(=O)C3CCCN3C2c2cc(OC)c(OC)c(OC)c2)cc1 (stereo not drawn)	-16%	-21	-15%	30%[57.4 µM]	-11%	2%
Cc1ccc(C(C)C)c(OCC(=O)NCC2(N3CCOCC3)CCCCC2)c1	9.2µM*	·	7.3µM*	?	·	·
OCc1cc(-c2ccccc2)n[nH]1	·	·	·	9%	·	·
Cc1ccc(N(C)C(=O)c2cc(S(=O)(=O)N3CCc4ccccc43)cn2C)cc1	?	-8	?	22%	-1%	-6%
Cc1ccc(S(=O)(=O)N2CCCCC2C(=O)Nc2nncs2)cc1 (stereo not drawn)	8%	0	-3%	0%	-2%	0%
Cc1cc(C)c(C(O)c2ncc(-c3ccccc3F)[nH]2)c(C)c1 (stereo not drawn)	15µM*	-20	?	-1%	?	?
Nc1nc(SCC(=O)NCc2ccc(Cl)cc2)n[nH]1	·	·	·	-5%	·	·
CCN1C(=O)C(O)(CC(=O)c2ccccn2)c2ccccc21 (stereo not drawn)	5.8µM*	29	5.2µM*	0%	2%	3%
CCOC(=O)c1cnc(-n2nc(C)cc2C)nc1Nc1ccc(N(C)C)cc1	1.3µM*	-5	1.8µM*	0%	-20%	-8%
COc1ccc(OC(F)(F)F)cc1CC1(C)C(=O)Nc2c(Cl)ccc(Cl)c21 (stereo not drawn)	?	-11	?	·	?	?
O=C(CSc1nnc(-c2ccncc2)n1CC(F)(F)F)NCC1CC1	·	·	·	-7%	·	·
Cc1sc2ncnc(N3CCC(C(=O)Nc4cc(C(F)(F)F)ccc4OCC(F)(F)F)CC3)c2c1C	?	-56*	18µM*	-4%	-10%	-9%
COc1ccc(-c2cnnc(N/N=C/c3ccc(O)c(O)c3)n2)cc1	7.3µM*	-5	9.2µM*	?	?	?
COc1ccc2c3c(ccc2c1)C(=O)/C(=C/O)CC3	?	54	16µM*	25µM*	-20%	-8%
O=C(CP(=O)(c1ccccc1)c1ccccc1)N/N=C/c1cc(Br)cc(Br)c1O	15µM*	65	15µM*	-2%	?	-10%
SMILES	DT40 TDP1 CPT	IL1B secr inh	DT40 TDP1 no CPT	ALOX12 inh	HT1080 IDH1KD tx	HT1080-NT tox
COc1ccc(-c2cc(C(=O)NCC3CCCO3)c3cc(C(C)C)ccc3n2)cc1 (stereo not drawn)	16µM*	?	?	?	11%	5%
COc1nc(Nc2cccc(C)c2)nc(N2CCCCC2)n1	18µM*	12	16µM*	?	18%	3%
CCn1c(=O)n(CC)c2cc(N3CCCCC3)c(NC(=O)Nc3cc(OC)ccc3OC)cc21	·	·	·	-15%	·	·
O=c1c2ccccc2cnn1CN1CCN(S(=O)(=O)c2ccc(Cl)cc2)CC1	·	·	·	-10%	·	·
COc1cc(OC)cc(C2=Cc3ccccc3C(CC(=O)c3ccco3)N2c2ccc(-c3cccnc3)cc2)c1 (stereo not drawn)	?	9	18µM*	-8%	1%	-22%
S=C1NC[C@H](c2ccccc2)N1CC1CCCCC1	21µM*	-5	23µM*	?	7%	-1%
Cc1ccc(OCn2ccc(C(=O)NCc3ccn(C)n3)n2)c(C)c1	·	·	·	-1%	·	·
CC(=O)Nc1ccc(C(=O)N(CCc2ccccc2)Cc2cccs2)s1	·	·	·	-14%	·	·
COc1ccc(-c2ccc(CN3C(C)C(=O)N(Cc4cn(CCC5OCCO5)nn4)CCS3(=O)=O)cc2)cn1 (stereo not drawn)	?	20	21µM*	?	-9%	-1%
CCOC(=O)C1(Cc2ccc(OC)cc2)CCN(C(=O)c2cc(C)nn2C)CC1	23µM*	22	18µM*	6%	15µM*	?
CC1CCCC(NC(=O)NC(=O)CCl)C1C (stereo not drawn)	3.7µM*	-63*	3.7µM*	-6%	-6%	-4%
CCN(CC)C(=O)C1CCCN(c2ccc([N+](=O)[O-])cc2/C=N/NC(=O)c2ccccc2)C1 (stereo not drawn)	-12%	-13	?	-10%	7%	8%
CC(=O)c1c(N2CCCC2)nc(=S)n(-c2ccccc2)c1C	12µM*	-4	8.2µM*	-8%	-5%	14%
CC(C1SC(=S)NC1=O)C1SC(=S)NC1=O (stereo not drawn)	-25%	-22	-25%	13µM*	-3%	-5%
Fc1ccc(NC(=S)Nc2ccc(Cl)cc2Cl)cc1	?	-87*	26µM*	?	-2%	-1%
Clc1cccc(Cc2c(-c3cccc(Br)c3)nc3c4ccccc4ccn23)c1	-29%	34	-21%	17%	5%	15%
CCn1c(C)nc2cc(C(=O)N/N=C/c3ccc(O)c(O)c3O)ccc21	26µM*	24	?	-21%	-13%	-13%
COc1ccccc1C(=O)NNC(=O)c1ccccc1	-14%	77	4%	?	-15%	-13%

Assay outcomes (PubChem)
